Results filed as inconclusive are left out. Entries that show only a call come without a potency. Calls of active or inactive are those of the source. The call rests on the fitted dose curve; in most records, active means well fitted inhibition curve with a large enough effect in the signal ratio in the repeat runs, with a control signal flat; inconclusive means weak or mixed curves, or effect the other way; inactive means flat fitted curve, though single readings scatter; the % refers to the signal ratio.
Biological target: D(2) dopamine receptor (Homo sapiens) (UniProt P14416)
Test: Dopamine D2 receptor (DRD2) small molecule antagonists, cell-based qHTS assay (AID 1963595)
Conditions: HEK293-DRD2 cAMP HTRF antagonist mode; series mostly up to 92.4 µM
Text: National Center for Advancing Translational Sciences [NCATS]
Division of Preclinical Innovation [DPI]
U.S. Environmental Protection Agency [EPA]
National Institutes of Environmental Health Sciences [NIEHS]
National Toxicology Program [NTP]
U.S. Food and Drug Administration [FDA]
DRD2 is the D2 subtype of the dopamine receptor, which is coupled to Gi subtype of G protein-coupled receptor. This G protein-coupled receptor inhibits adenylyl cyclase activity. The DRD2-HEK293 cell line stably expressing D2 dopamine receptor can be used for screening agonists and antagonists of interactions between D2 and its ligands. The Hek293-DRD2 cAMP assay is based on HTRF technology. It measures changes of cAMP accumulation in response to Gi coupled GPCR activation or inhibition.
Tox21 Assay Protocol Summary:
DRD2-Hek293 cells were dispensed at 600 cells/3uL/well in 1536-well white plates using a Multidrop Dispenser. After the assay plates were incubated at a 37 C/5% CO2 incubator for 24 h, 1 uL of Ro20-1724 at final concentration of 0.1 mM was transferred to the assay plate by a Flying Reagent Dispenser. Following Ro20-1724 addition, 23 nL of compound dissolved in DMSO, positive controls or DMSO only was added to the assay plates via Wako pintool station. The assay plates were incubated at room temperature for 10 min. Next, 1 uL of mixture of NKH477 (final concentration at 200 nM) and quinpirole (final concentration at 12 nM) was added into the plates. After the assay plates were incubated at room temperature for an additional 30 min, 2.5 ul/well of cAMP-d2 and 2.5 ul/well of anti-cAMP-cryptate were added respectively into the assay plates using a Flying Reagent Dispenser. The plates were incubated at room temperature for 1 h. The fluorescence intensity in the plates was measured at 340 nm excitation and 665 & 620 nm emission by an Envision plate reader.

D(2) dopamine receptor (Homo sapiens), sequence (P14416 whole entry, looked up): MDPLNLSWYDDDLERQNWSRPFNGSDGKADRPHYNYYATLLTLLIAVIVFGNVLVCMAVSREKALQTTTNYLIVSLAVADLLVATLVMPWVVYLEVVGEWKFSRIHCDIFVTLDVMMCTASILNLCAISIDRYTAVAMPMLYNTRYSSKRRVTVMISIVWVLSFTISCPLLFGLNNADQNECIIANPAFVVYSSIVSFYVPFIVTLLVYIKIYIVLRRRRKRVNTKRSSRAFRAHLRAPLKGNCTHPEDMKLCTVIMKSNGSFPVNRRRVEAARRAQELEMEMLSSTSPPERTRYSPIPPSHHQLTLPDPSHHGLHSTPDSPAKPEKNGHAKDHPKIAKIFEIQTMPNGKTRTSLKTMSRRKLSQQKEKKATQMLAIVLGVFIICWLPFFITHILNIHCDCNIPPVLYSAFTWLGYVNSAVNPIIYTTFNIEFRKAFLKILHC

Row | Compound | Potency
1 | CC(=O)[O-].[Tl+] | inactive
2 | CC(=O)C(Cl)C(=O)N(C)C (stereo not given) | inactive
3 | ClC(Cl)Br | inactive
4 | CC(C)NCC(O)c1ccccc1Cl (stereo not given) | inactive
5 | Cc1ncc(C[n+]2csc(CCO)c2C)c(N)n1 | inactive
6 | C=CC(=O)OCC | inactive
7 | S=C=Nc1ccccc1 | inactive
8 | COP(=O)(OC)O/C(=C/Cl)c1cc(Cl)c(Cl)cc1Cl | inactive
9 | COc1ccc(CN2CCNCC2)c(OC)c1OC | inactive
10 | O=C(NC(=O)c1c(F)cccc1F)Nc1ccc(OC(F)(F)C(F)OC(F)(F)F)c(Cl)c1 (stereo not given) | inactive
11 | CC(C)CCCCCCCOP(=O)(Oc1ccccc1)Oc1ccccc1 | inactive
12 | COc1cccc([C@@]2(O)CCCC[C@@H]2CN(C)C)c1 | inactive
13 | CC[C@H](C)[C@H]1O[C@]2(C=C[C@@H]1C)C[C@@H]1C[C@@H](C/C=C(\C)[C@@H](O[C@H]3C[C@H](OC)[C@@H](O[C@H]4C[C@H](OC)[C@@H](O)[C@H](C)O4)[C@H](C)O3)[C@@H](C)/C=C/C=C3\CO[C@@H]4[C@H](O)C(C)=C[C@@H](C(=O)O1)[C@]34O)O2 | inactive
14 | CC(C)C(=O)Cl | inactive
15 | O=C(O)c1c(Cl)ccc2cc(Cl)cnc12 | inactive
16 | CCCN(CCC)CCc1c[nH]c2ccccc12 | inactive
17 | CCOc1cc(C(C)(C)C)ccc1C1COC(c2c(F)cccc2F)=N1 (stereo not given) | inactive
18 | CCOc1nc(C(Cl)(Cl)Cl)ns1 | inactive
19 | COc1ccc(-c2ccccc2)cc1NNC(=O)OC(C)C | inactive
20 | C=CC(=O)OCCN(C)C | inactive

Row | Compound | Potency
21 | Oc1cccc(Cl)c1 | inactive
22 | CCOP(=S)(Oc1ccc([N+](=O)[O-])cc1)c1ccccc1 (stereo not given) | inactive
23 | N#CN=C1SCCN1Cc1ccc(Cl)nc1 | inactive
24 | Oc1cc(Cl)c(Cl)c(Cl)c1 | inactive
25 | CCCCc1ccc(O)cc1 | inactive
26 | O=[N+]([O-])c1cc(C(F)(F)F)c(Cl)c([N+](=O)[O-])c1Nc1ncc(C(F)(F)F)cc1Cl | inactive
27 | c1ccc2c(c1)cc1ccc3cccc4ccc2c1c34 | inactive
28 | CCOc1cc(Oc2ccc(C(F)(F)F)cc2Cl)ccc1[N+](=O)[O-] | inactive
29 | CC(C)CC#N | inactive
30 | CCS(=O)(=O)CCSP(=O)(OC)OC | inactive
31 | CCN(CC)c1nc(C)cc(OP(=S)(OC)OC)n1 | inactive
32 | O=C(O)c1cccc(Cl)c1 | inactive
33 | CS(=O)(=O)c1ccc(C(=O)C2C(=O)CCCC2=O)c(Cl)c1COCC(F)(F)F | inactive
34 | CCOc1cc(OP(=S)(OC)OC)nc(CC)n1 | inactive
35 | O=[N+]([O-])c1ccc(Cl)c(Cl)c1Cl | inactive
36 | CCc1ccc(C2CCNCC2)cc1 | inactive
37 | CC(=O)NNc1ccccc1 | inactive
38 | Cc1cc2c3c(c1)C(c1ccccc1)=N[C@@H](NC(=O)c1ccncc1)C(=O)N3CC2 | inactive
39 | [O]=[Cd] | inactive
40 | O=C(O)[C@H](O)[C@@H](O)C(=O)O | inactive

Source: PubChem BioAssay (Tox21)
